Compound activity from PubChem.
Shown are actives, neighbours in structure and some others; about 8.1% of the full set was active somewhere.
Sfp inh = qHTS Assay for Inhibitors of Bacillus subtilis Sfp phosphopantetheinyl transferase (PPTase) | Biochemical Sfp PPTase activity, qHTS | 310,000 compounds, 3.5% hits | 4'-phosphopantetheinyl transferase ffp (Bacillus subtilis), Q9F4F7 | Potency, µM, without a hit: largest response in the series, negative = inhibition, usual class: inhibitors;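 also: the enzyme is Sfp with the accession as filed and its product quenches rhodamine fluorescence; 0% = enzyme reaction without inhibitor and -100% = no enzyme wells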
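Compounds were incubated with enzyme (final 15 nM) for 15 min at room temperature before substrate addition started the reaction. Fluorescence at 525 nm excitation, 598 nm emission was recorded immediately and after 30 minutes.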
Epigenetic derep = Quantitative High-Throughput Screen for Regulators of Epigenetic Control; murine LDR cells, GFP reporter derepression, 30 h; Potency, µM (top dose mostly 53.9 µM), for inactives: at the top dose GFP activation, most hits filed as activators; 280,000 compounds, 0.2% hits; AID 1865, 2009; also: % of control where 0% means no effect; nearly all actives have a fitted effect of over 60% in size
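Derepression of a silenced CMV-GFP reporter in murine LDR cells is scored by enumerating GFP-positive cells with a laser-scanning microplate cytometer after 30 hours of treatment at 37 C.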
RORg inh = qHTS for inhibitors of ROR gamma transcriptional activity; Drosophila S2 Gal4-RORgamma UAS-luciferase reporter, 20 h; Potency, µM (series often up to 53.6 µM), inactives show top-dose activity change, negative = inhibition, most hits filed as inhibitors; 310,000 compounds, 5.4% hits; AID 2551, 2010; also: % is scaled to controls: 0 for no effect and ±100 for the full control effect; nearly all actives have a fitted effect of over 60% in size
Target sequence (P51450 whole entry, looked up, the tested form may be a part): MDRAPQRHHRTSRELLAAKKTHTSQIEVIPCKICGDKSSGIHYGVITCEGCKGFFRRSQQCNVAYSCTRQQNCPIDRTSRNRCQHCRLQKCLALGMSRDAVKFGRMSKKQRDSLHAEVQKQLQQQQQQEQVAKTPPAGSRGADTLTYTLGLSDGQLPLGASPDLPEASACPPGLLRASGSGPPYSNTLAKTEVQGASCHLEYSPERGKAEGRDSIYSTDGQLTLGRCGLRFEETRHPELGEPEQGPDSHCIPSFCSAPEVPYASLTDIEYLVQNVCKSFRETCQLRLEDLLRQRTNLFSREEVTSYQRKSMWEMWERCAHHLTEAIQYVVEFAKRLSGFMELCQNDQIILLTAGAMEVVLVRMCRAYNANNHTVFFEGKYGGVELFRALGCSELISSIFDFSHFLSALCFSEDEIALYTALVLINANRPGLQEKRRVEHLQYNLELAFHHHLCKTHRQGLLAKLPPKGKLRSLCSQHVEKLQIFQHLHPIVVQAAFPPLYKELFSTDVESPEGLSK
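Schneider cells (Drosophila), stable Gal4 DBD–ROR gamma + UAS-luc; 1 hr cmpd preincubation; Cu2+ induction 700 uM final; 20 hr ambient; luminescence.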
PINK1 expr mod = A Quantitative High throughput Screen to Identify Chemical Modulators of PINK1 Expression; PINK1 immunofluorescence, high-content cytometry, 24 h; Potency, µM (top dose mostly 76.6 µM), without a hit: top-dose activation (PINK1 increase), usual class: activators; 410,000 compounds, 0.2% hits; AID 624263, 2012; active = well fitted activation curve with a large enough effect; inconclusive = small, poorly fitted or top-dose-only effect; cell line not stated here; also: % of control where 0% means no effect; nearly all actives have a fitted effect of over 65% in size
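Stable cell line treated 24 h with compounds at 5 concentrations (CCCP controls), then fixed and immunostained for PINK1 plus nuclear and cell stains; PINK1 immunofluorescence quantified by laser-scanning microplate cytometry.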
ClpP mod = qHTS Assay for Activators of ClpP | AID 651965, 2013 | Potency, µM (doses to about 57.5 µM), inactives show at the top dose activity change, negative = active | purified B. subtilis ClpP, FRET peptide cleavage, 20 min | ATP-dependent Clp protease proteolytic subunit (Bacillus subtilis (strain 168)), P80244 | 340,000 compounds, 1.9% hits; active = well fitted falling curve with a large enough effect; inconclusive = small, poorly fitted or top-dose-only effect; inactive = no such curve, though single readings can be large or run the other way; also: the source files actives as falling curves though it sought activators and does not explain the sign; nearly all actives have a fitted effect of over 65% in size
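Purified B. subtilis ClpP, 10 microg/mL final in Tris/HCl pH8 with KCl, BSA, glycerol and Tween-20, cleaved an Abz/nitrotyrosine-quenched decapeptide. Fluorescence (ex 320, em 430) was read at 0 and 20 min at room temperature. Delta was normalized to 5.8 microM ADEP and DMSO/no-enzyme controls.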
VP16 counter = VP16 counterscreen qHTS for inhibitors of ROR gamma transcriptional activity; Potency, µM (doses to about 53.6 µM), without a hit: at the top dose activity, negative = inhibition, hits mostly inhibitors; 310,000 compounds, 3.5% hits; Drosophila S2 Gal4-VP16 UAS-luciferase, luminescence, 20 h; AID 2546, 2010;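 also: Gal4-VP16 expression switched on by copper sulfate through the metallothionein promoter; % is scaled to controls: 0 for no effect and ±100 for the full control effect; nearly all actives have a fitted effect of over 50% in size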
The depositor's hits bear a star; ? = inconclusive; · = no result given; ! = not confirmed by another sample; [ ] = remark or other dose. Unless noted, calls follow the shape of the dose curve; as a rule, active = well fitted curve in the direction sought with a large enough effect; inconclusive = small, poorly fitted or top-dose-only effect, or another doubt; inactive = no such curve, though single readings can be large; an effect the other way counts as inactive or inconclusive. Potency is read from the fitted curve at half-maximal effect.

SMILES | Sfp inh | Epigenetic derep | RORg inh | PINK1 expr mod | ClpP mod | VP16 counter
CN1C(=O)C(=Cc2ccccc2OS(=O)(=O)c2ccccc2)C(=O)N(C)C1=O | 35µM* | · | -18% | 1% | -3% | -23%
CN=C=S | · | · | -18% | · | · | -8%
O=c1[nH]c(=S)[nH]c(O)c1/C=C1/C=c2ccccc2=N1 | -19% | · | 13µM* | 3% | · | 13µM*
O=C1NC(=O)N(CCc2ccc(F)cc2)C(=O)/C1=C/c1ccco1 | 50µM* | -2% | 7% | 5% | · | 2%
Cc1ccccc1-c1cncnc1NCCc1cnc[nH]1 | 9% | -1% | -30% | 0% | · | -7%
O=c1[nH]c2ccccc2c(=O)n1-c1ccc(Cl)c(Cl)c1 | · | -1% | · | -1% | -26% | ·
Cl.Cl.Cl.Cl.Cl.Cl.N.N.N.N.NNNNN.NNNNN.O.O.[Ru].[Ru].[Ru] | 50µM* | 1% | 18% | · | · | -17%
C/C(=N\NC(=S)Nc1ccccc1)c1c(O)n(C)c(=O)n(C)c1=O | 28µM* | -1% | 8.9µM* | 0% | -1% | ?
CN(C)c1ccc(/C=C2\C(=O)NC(=O)N(CCc3ccc(F)cc3)C2=O)cc1 | -18% | -3% | 7% | 1% | -1% | -1%
COc1cc2[nH]c(=O)n(-c3cccc(Cl)c3)c(=O)c2cc1OC | 14% | -1% | -3% | 0% | 28µM* | -3%
C[C@@H]1CC[C@H]2[C@@H](C)C(=O)O[C@@H]3OC4(C)CC[C@@H]1[C@]32OO4 | -10% | 8% | -8% | · | · | 2%
O=P1(Oc2ccccc2)CC=CC(COCc2ccccc2)O1 (stereo unspecified) | 12% | · | 27% | · | · | 0%
O=C(Nc1cccc(C(=O)Nc2cc(C(=O)Nc3ccc([S+](=O)([O-])[O-])c4cc([S+](=O)([O-])[O-])cc(SOOO)c34)ccc2F)c1)Nc1cccc(C(=O)Nc2cc(C(=O)Nc3ccc([S+](=O)([O-])[O-])c4cc([S+](=O)([O-])[O-])cc([S+](=O)([O-])[O-])c34)ccc2F)c1 | ? | · | 7% | · | · | -3%
O=C1NC(=O)N(c2cccc(Cl)c2)C(=O)/C1=C\c1ccc(Sc2nc3ccccc3[nH]2)o1 | 40µM* | -1% | 34% | -1% | 0% | -1%
CCN1C(=O)C(=C/C=C/c2ccco2)C(=O)N(CC)C1=S | 40µM* | 0% | 1% | 3% | · | -28%
CN1C[C@@H](C(=O)N[C@@]2(C)O[C@]3(O)C4CCCN4C(=O)[C@@H](Cc4ccccc4)N3C2=O)C=C2c3cccc4[nH]cc(c34)C[C@@H]21 (stereo partly specified) | -31% | -5% | 15% | · | · | 6%
Cc1ccc(-n2c(-c3nn(C)c(C)c3Cl)n[nH]c2=S)cc1 | 56µM* | 0% | ? | -2% | -2% | -11%
CCOC(=O)C/C(C)=N/NC(=O)COc1ccccc1C | 10% | 0% | 14µM* | 4% | -2% | ?
CCCC/C(=N/O)c1c(C)[nH]c2ccccc12 | 22% | 2% | 20% | 1% | 28µM* | -16%
Cc1cc(/C=C2/C(=O)NC(=O)N(c3ccc(Br)cc3)C2=O)c(C)n1C | 6% | 3% | 5% | 11% | -8% | -7%
CCC(CO)NC(=O)[C@@H]1C=C2c3cccc4[nH]cc(c34)C[C@H]2N(C)C1 (stereo partly specified) | · | -1% | · | · | · | ·
O=C(Nc1cccc(F)c1)N1CC2(CCNCC2)C1 | ? | · | -3% | -1% | · | 7%
O=c1cccc2n1CC1CC2CN(CCO)C1 (stereo unspecified) | 17% | -3% | 10% | · | · | 2%
O=C(c1ccccc1F)c1cn(Cc2ccccc2)c2ccccc12 | 14% | 0% | ? | 1%[38.3 µM] | -3% | -22%
CC(=O)c1cn(Cc2ccccc2C#N)c2ccccc12 | -3% | 0% | ? | -1% | · | 3.2µM*
Cc1ccc(NC(=O)c2cn(CCC#N)nc2-c2ccc3c(c2)OCCO3)c([N+](=O)[O-])c1 | 12% | -1% | 9% | -3% | 28µM* | 5%
